Each structure is given as a SMILES string. Unmarked numbers belong to inactive results. Records with an inconclusive call do not appear. Calls of active or inactive are those of the source. Unless noted, calls follow the shape of the full dose curve.

Assay [1] is described as follows: Nuclear factor erythroid 2-related factor 2/antioxidant responsive element (Nrf2/ARE) small molecule agonists: luciferase reporter gene qHTS assay in human keratinocytes (AID 1919969; also: nearly all actives have a fitted effect of over 35% in size; also: potency is read from the fitted curve at half-maximal effect). (Reporter assays use an easily measured gene product as a stand-in for the process of interest.)
Assay [2] concerns the target Gonadotropin-releasing hormone receptor (Homo sapiens) (UniProt P30968). The experiment in a line: Human gonadotropin-releasing hormone receptor (GnRHR) small molecule agonists, calcium flux assay in GnRHR-HEK293 cells (AID 1920063). Also: nearly all actives have a fitted effect of over 35% in size. The gist of the method:
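We seeded human GnRHR-expressing HEK293 cells for 18 hours, loaded them with calcium dye for an hour at 37 C, added test compounds, and recorded fluorescence intensity kinetically for three minutes.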
(Calcium assays in cells follow changes in intracellular calcium, usually with a dye or a luminescent sensor.)

For assay [3], the target named is KiSS-1 receptor (Homo sapiens) (UniProt Q969F8). Description: Human kisspeptin (KISS1R) small molecule agonists, calcium flux assay in KISS1R-HEK293 cells (AID 1920064; active = well fitted activation curve with a large enough effect in the repeat runs). The method, boiled down: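 Kinetic calcium assay, 1 s sampling over 3 min at Ex/Em 480/540, in HEK293 cells engineered with human KISS1R; compounds delivered in DMSO after 1 h dye loading.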
Assay [4] can be described thus: G protein-coupled receptor (GPCR) small molecule agonists, calcium flux assay: HEK293 wild type cell line counter screen (AID 1920065). The gist of the method: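 Calcium-sensitive dye, loaded 1 h at 37 C into cells cultured 18 h, reports compound-evoked calcium release as fluorescence (Ex/Em 480/540), measured over 3 min. Agonist mode; 15-point titrations, triplicate.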

Assay [5] in a line: p53 small molecule agonists, cell-based qHTS assay with human liver microsomes (AID 1963577). The gist of the method:
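Cells carrying a p53-responsive bla reporter were rested 5 h (37 C, 5% CO2) before compound transfer. Human liver microsomes plus NADPH, 0.5 mg/mL final apiece, supplied metabolism during the 16 h 37 C exposure.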
On the technique in general: In qHTS, concentration-response curves come from the screen itself.

Assay [6] is described as follows: p53 small molecule agonists, cell-based qHTS assay with rat liver microsomes (AID 1963578). The method, boiled down: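 Fluorescence from a beta-lactamase reporter under a p53 response element was measured after cells had been incubated 16 h at 37 C with test compound and rat liver microsomes plus NADPH (0.5 mg/mL final each).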
Assay [7] is described as follows: p53 small molecule agonists, cell-based qHTS assay with human liver microsomes: qHTS cell viability counter screen (AID 1963579). Also: nearly all actives have a fitted effect of over 45% in size. Also: potency is read from the fitted curve at half-maximal effect. The method, boiled down:
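Seed p53RE-bla cells at 4,000 per well; incubate 5 h at 37 C; add compound, human liver microsomes and NADPH; incubate 16 h at 37 C; add CellTiter-Glo; after 30 min at room temperature, read luminescence.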

Assay [8] in a line: p53 small molecule agonists, cell-based qHTS assay with rat liver microsomes: qHTS cell viability counter screen (AID 1963580). Also: nearly all actives have a fitted effect of over 45% in size. The method, boiled down:
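In HCT-116 cells carrying a p53 response element-bla reporter, compounds were metabolically activated in situ by rat liver microsomes with NADPH over 16 h. Cell ATP content then served as the cytotoxicity measure.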

Assay [9] in a line: p53 small molecule agonists, cell-based qHTS assay: qHTS cell viability counter screen (AID 1963581). Also: nearly all actives have a fitted effect of over 45% in size. The method, boiled down:
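Following 5 h attachment, HCT-116 p53RE-bla cells took up compound for 16 h at 37 C; the reporter was read with B/G FRET substrate (2 h RT), and viability then via CellTiter-Glo ATP luminescence.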

The nature of assay [10]: p53 small molecule agonists, cell-based qHTS assay (AID 1963582; active = well fitted activation curve with a large enough effect in the signal ratio in the repeat runs, not every such curve was filed as active; the % refers to the signal ratio). The gist of the method:
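In this cell-based concentration-response screen, a p53 response element drives beta-lactamase; cells received DMSO-borne compounds after 5 h culture and were incubated a further 16 h before FRET substrate development.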

For assay [11], the target named is 5-hydroxytryptamine receptor 2A (Homo sapiens) (UniProt P28223). The experiment in a line: 5-hydroxytryptamine receptor 2A (HTR2A) small molecule antagonists, cell-based qHTS assay (AID 1963586). Also: nearly all actives have a fitted effect of over 45% in size. Also: potency is read from the fitted curve at half-maximal effect. The gist of the method: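 Antagonist-mode intracellular calcium assay: DOI (4 nM) added after 5 min compound pre-incubation at room temperature to dye-loaded HTR2A-CHO cells. Fluorescence followed for 3 min, sampled every second.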

For assay [12] the target is unchanged. The experiment in a line: 5-hydroxytryptamine receptor 2A (HTR2A) small molecule agonists, cell-based qHTS assay (AID 1963587). Also: nearly all actives have a fitted effect of over 30% in size. The method, boiled down: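 HTR2A-CHO cells, plated 18 h at 37 C/5% CO2, dye-loaded 1 h at 37 C; compounds in DMSO added by pin tool (agonist mode). Intracellular calcium flux read as kinetic fluorescence on FDSS over 2 min at 1 s intervals.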

Assay [13] deals with Muscarinic acetylcholine receptor M1 (Homo sapiens) (UniProt P11229). The experiment in a line: Cholinergic receptor muscarinic 1 (CHRM1) small molecule antagonists, cell-based qHTS assay (AID 1963588). Also: nearly all actives have a fitted effect of over 40% in size. Also: potency is read from the fitted curve at half-maximal effect. The method, boiled down: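 CHRM1-CHO calcium-flux assay, antagonist mode. Cells were seeded 18 h, dye-loaded 1 h at 37 C and given compound for 5 min at RT, then acetylcholine was added at 50nM. FDSS fluorescence was read 3 min; 15 concentrations, three runs.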

Assay [14] has the same target. The experiment in a line: Cholinergic receptor muscarinic 1 (CHRM1) small molecule agonists, cell-based qHTS assay (AID 1963589). Also: nearly all actives have a fitted effect of over 35% in size. The method, boiled down: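 Measures agonist-induced intracellular calcium rise. Stable human CHRM1 CHO line, 1 h dye load at 37 C, compounds from DMSO, kinetic fluorescence read.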
Assay [15] can be described thus: cAMP Responsive Elements (CRE) small molecule agonists, cell-based qHTS assay (AID 1963590). The method, boiled down:
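A CRE-responsive beta-lactamase reporter in HEK 293T cells was used. Treatment ran 3 h at 37 C; detection used LiveBLAzer B/G FRET substrate for 2 h at room temperature.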

Assay [16] in a line: cAMP Responsive Elements (CRE) small molecule antagonists, cell-based qHTS assay (AID 1963591; active = well fitted inhibition curve with a large enough effect in the signal ratio in the repeat runs, not every such curve was filed as active; the % refers to the signal ratio). The method, boiled down: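 HEK293T cells carrying a CRE-driven beta-lactamase reporter receive compound and NKH477 (0.25 uM final) for 3 h. Fluorescence from LiveBLAzer B/G FRET substrate is read after 2 h at room temperature.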
The target in assay [17] is Beta-2 adrenergic receptor (Homo sapiens) (UniProt P07550). The experiment in a line: Adrenergic beta2 receptor (ADRB2) small molecule antagonists, cell-based qHTS assay (AID 1963592). Also: series mostly up to about 92 µM; nearly all actives have a fitted effect of over 50% in size. The gist of the method:
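Cells (CHO, stable ADRB2 overexpression) incubated 18-20hr at 37C; compounds added from DMSO; agonist mix (1nM isoproterenol, 100uM IBMX, 25uM Ro-20-1724) added; 0.5hr RT; d2-cAMP and anti-cAMP-cryptate added; 1hr RT; 665/615 nm read.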

Assay [18] has the same target. Description: Adrenergic beta2 receptor (ADRB2) small molecule agonists, cell-based qHTS assay (AID 1963593).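 Also: CHO cells stably overexpressing human ADRB2.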 The method, boiled down:
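CHO cells stably over-expressing ADRB2 were plated overnight at 37C, then dosed with compounds plus a stimulation mix containing 100uM IBMX and 25uM Ro-20-1724 for 0.5hr at room temperature. cAMP was measured by HTRF competition, 1hr.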

The target of assay [19] is D(2) dopamine receptor (Homo sapiens) (UniProt P14416). Description: Dopamine D2 receptor (DRD2) small molecule agonists, cell-based qHTS assay (AID 1963594). Also: nearly all actives have a fitted effect of over 35% in size. The gist of the method: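 HEK293 cells stably expressing DRD2 were cultured 24 h at 37 C, then given Ro20-1724 (0.1 mM final) and compounds for 10 min at room temperature. NKH477 (200nM) was then added for 30 min. cAMP was read by HTRF.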

Assay [20] shares this target. The experiment in a line: Dopamine D2 receptor (DRD2) small molecule antagonists, cell-based qHTS assay (AID 1963595; active = well fitted inhibition curve with a large enough effect in the signal ratio in the repeat runs, with a control signal flat; the % refers to the signal ratio). The method, boiled down:
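HTRF cAMP read-out at 665 and 620 nm emission (340 nm excitation). Antagonist mode: compounds were tested against 12 nM quinpirole in DRD2-HEK293 cells, with 200 nM NKH477 raising cAMP and 0.1 mM Ro20-1724 blocking its breakdown.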

Beta-2 adrenergic receptor (Homo sapiens), sequence (P07550 whole entry, looked up): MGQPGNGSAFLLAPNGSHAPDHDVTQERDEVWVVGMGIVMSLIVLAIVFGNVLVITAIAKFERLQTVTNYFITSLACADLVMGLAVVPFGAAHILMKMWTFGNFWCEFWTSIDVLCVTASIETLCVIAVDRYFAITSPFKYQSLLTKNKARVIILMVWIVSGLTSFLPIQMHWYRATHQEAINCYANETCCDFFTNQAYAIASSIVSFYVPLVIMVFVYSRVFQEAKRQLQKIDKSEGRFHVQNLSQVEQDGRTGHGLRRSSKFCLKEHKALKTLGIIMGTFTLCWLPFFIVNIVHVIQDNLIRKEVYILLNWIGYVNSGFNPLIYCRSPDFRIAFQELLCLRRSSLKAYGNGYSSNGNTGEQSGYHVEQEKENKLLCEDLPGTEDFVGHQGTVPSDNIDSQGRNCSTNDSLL
Gonadotropin-releasing hormone receptor (Homo sapiens), sequence (P30968 whole entry, looked up): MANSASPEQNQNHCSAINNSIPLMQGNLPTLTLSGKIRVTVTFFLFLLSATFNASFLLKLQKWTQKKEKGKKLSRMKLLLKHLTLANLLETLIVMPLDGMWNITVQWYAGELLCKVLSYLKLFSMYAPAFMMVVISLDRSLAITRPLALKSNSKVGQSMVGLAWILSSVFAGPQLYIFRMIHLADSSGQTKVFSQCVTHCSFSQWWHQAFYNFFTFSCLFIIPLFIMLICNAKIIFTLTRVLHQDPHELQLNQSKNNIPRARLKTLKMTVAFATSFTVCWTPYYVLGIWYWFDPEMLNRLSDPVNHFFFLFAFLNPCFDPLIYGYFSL
D(2) dopamine receptor (Homo sapiens), sequence (P14416 whole entry, looked up): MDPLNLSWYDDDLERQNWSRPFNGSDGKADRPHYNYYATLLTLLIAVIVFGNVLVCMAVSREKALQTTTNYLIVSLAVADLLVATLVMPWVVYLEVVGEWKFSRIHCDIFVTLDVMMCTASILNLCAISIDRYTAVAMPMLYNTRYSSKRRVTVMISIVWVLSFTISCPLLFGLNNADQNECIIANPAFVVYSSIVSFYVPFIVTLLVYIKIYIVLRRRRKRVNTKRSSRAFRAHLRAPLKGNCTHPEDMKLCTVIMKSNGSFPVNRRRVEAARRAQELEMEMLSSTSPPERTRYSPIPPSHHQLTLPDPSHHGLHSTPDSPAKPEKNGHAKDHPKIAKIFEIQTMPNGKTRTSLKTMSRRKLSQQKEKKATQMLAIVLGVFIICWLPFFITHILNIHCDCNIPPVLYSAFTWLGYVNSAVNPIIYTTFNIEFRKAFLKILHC
Muscarinic acetylcholine receptor M1 (Homo sapiens), sequence (P11229 whole entry, looked up): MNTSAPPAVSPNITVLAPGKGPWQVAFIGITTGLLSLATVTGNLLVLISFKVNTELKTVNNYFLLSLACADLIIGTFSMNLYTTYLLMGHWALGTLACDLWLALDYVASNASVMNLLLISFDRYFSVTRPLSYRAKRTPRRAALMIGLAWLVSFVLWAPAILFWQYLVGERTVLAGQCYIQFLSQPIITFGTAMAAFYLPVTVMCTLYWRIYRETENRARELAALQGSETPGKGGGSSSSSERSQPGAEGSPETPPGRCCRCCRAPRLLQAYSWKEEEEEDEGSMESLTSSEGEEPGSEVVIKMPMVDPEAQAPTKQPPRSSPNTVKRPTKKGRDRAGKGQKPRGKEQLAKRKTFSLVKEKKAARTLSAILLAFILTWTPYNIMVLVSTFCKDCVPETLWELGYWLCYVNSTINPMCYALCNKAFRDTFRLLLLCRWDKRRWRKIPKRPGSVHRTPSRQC
KiSS-1 receptor (Homo sapiens), sequence (Q969F8 whole entry, looked up): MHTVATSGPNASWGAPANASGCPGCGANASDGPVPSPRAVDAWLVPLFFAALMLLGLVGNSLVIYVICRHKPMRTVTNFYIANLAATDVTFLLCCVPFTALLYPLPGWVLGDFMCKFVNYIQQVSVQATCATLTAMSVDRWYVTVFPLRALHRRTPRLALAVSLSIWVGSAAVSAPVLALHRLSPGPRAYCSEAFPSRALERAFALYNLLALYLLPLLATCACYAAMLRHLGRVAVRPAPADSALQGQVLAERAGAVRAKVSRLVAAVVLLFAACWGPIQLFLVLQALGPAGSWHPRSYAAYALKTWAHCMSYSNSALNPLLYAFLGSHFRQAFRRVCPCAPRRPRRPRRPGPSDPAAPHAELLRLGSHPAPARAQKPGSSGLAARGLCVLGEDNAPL
5-hydroxytryptamine receptor 2A (Homo sapiens), sequence (P28223 whole entry, looked up): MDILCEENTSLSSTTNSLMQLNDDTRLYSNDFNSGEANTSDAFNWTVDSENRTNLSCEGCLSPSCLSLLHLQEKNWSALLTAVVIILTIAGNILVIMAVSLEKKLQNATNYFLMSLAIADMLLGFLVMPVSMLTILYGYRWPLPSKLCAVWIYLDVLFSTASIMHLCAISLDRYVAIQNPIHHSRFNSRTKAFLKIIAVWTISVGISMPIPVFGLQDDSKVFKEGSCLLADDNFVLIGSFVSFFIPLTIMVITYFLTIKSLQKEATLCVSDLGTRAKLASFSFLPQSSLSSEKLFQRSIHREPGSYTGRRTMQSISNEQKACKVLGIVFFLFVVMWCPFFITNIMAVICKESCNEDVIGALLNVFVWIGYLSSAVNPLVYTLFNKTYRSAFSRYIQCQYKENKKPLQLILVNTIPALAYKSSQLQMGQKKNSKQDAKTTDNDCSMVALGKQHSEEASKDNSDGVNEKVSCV

Consider `Cc1ccc(O)c(N)c1`, for which the Potency in assay [1] is 24.4 µM (active). The Potency entry in assay [2], in [3], in [4], in assay [5], in assay [6] and in assay [7] was “inactive” in each case. Also, the Potency result in assay [8], in assay [9], in [10], in [11], in assay [12] and in assay [13] was “inactive” in each case. The Potency entry in [14], in [15], in assay [16], in assay [17], in assay [18] and in assay [19] was “inactive” throughout.
For `Cc1cc([N+](=O)[O-])ccc1N`, the Potency entry in assay [1], in assay [2], in assay [3], in assay [4], in assay [5] and in assay [6] was “inactive” each time. The Potency result in assay [7], in assay [8], in assay [9], in assay [11], in assay [12] and in [13] was “inactive” in each case. The Potency entry in assay [14], in [15], in [16], in assay [17], in [18] and in assay [19] was “inactive” each time. Further, the Potency entry in [20] is “inactive”.
On to `Nc1cc(Cl)c([N+](=O)[O-])cc1O`, for which the Potency entry in assay [1], in [2], in assay [3], in assay [4], in assay [5] and in assay [6] was “inactive” in each case. For the same molecule, the Potency entry in [7], in assay [8], in assay [9], in [10], in assay [11] and in [13] was “inactive” in each case. Also, the Potency result in assay [14], in assay [15], in assay [16], in assay [17], in assay [18] and in assay [19] was “inactive” each time. In addition, in assay [20], the Potency result was “inactive”.
As to `c1ccc(OCc2ccc(CCCN3CCOCC3)cc2)cc1`, the Potency result in assay [1], in assay [2], in assay [3], in assay [4], in [5] and in [6] was “inactive” each time. The Potency entry in [7], in assay [8], in assay [9], in assay [12], in assay [14] and in [15] was “inactive” in each case. The Potency result in assay [17], in assay [19] and in [20] was “inactive” each time. Besides, the Potency is 20.5 µM (active) in assay [11] and 2.05 µM (active) in [13].
With `C=CC[N+]1([C@H]2C[C@H]3[C@@H]4CC[C@H]5C[C@H](OC(C)=O)[C@@H](N6CCCCC6)C[C@]5(C)[C@H]4CC[C@]3(C)[C@H]2OC(=O)CC)CCCCC1`, the Potency entry in assay [1], in assay [2], in assay [3], in [4], in assay [5] and in assay [6] was “inactive” each time. Also, the Potency entry in assay [7], in [8], in assay [9], in assay [10], in assay [12] and in [13] was “inactive” in each case. Also, the Potency result in [14], in assay [15], in [16], in assay [18] and in assay [19] was “inactive” throughout.
Turning to `COC(=O)NCCC[Si](OC)(OC)OC`, the Potency in assay [1] was 54.5 µM (active); in assay [7], 20.4 µM (active). Also, the Potency result in assay [2], in assay [3], in assay [4], in assay [5], in [6] and in [8] was “inactive” each time. For the same molecule, the Potency entry in [9], in assay [10], in assay [11], in [12], in assay [14] and in assay [15] was “inactive” each time. Moreover, the Potency entry in [16], in assay [17], in assay [19] and in assay [20] was “inactive” each time.
For the molecule `Cc1cc(Nc2ccc(O)cc2)ccc1N`, the Potency in assay [1] was 43.1 µM (active). In addition, the Potency entry in [2], in [3], in assay [4], in assay [5], in assay [6] and in [7] was “inactive” each time. For the same molecule, the Potency result in assay [8], in [9], in [10], in [11], in assay [12] and in assay [13] was “inactive” each time. Also, the Potency result in assay [14], in assay [15] and in [16] was “inactive” each time.

The record behind these values is PubChem BioAssay (Tox21).
